Test results taken from paper PMC7862700, “An all-to-all approach to the identification of sequence-specific readers for epigenetic DNA modifications on cytosine”.

How the values were obtained:
Test in all cases: DAPPL (digital affinity profiling via proximity ligation, sequencing); 10 mM Tris-HCl pH 7.5, 50 mM NaCl, 1 mM DTT, 4% glycerol, room temperature, 30 min; GST-TFs on glutathione beads, 16-mer random dsDNA library, 0.1% formaldehyde crosslink after washing; high values mean tight binding
FLI1 = biological target: T1, FLI1 (Homo sapiens, UniProt Q01543 1-452); details: protein: recombinant; tags: N-terminal GST; dsDNA, one strand shown
T1 sequence: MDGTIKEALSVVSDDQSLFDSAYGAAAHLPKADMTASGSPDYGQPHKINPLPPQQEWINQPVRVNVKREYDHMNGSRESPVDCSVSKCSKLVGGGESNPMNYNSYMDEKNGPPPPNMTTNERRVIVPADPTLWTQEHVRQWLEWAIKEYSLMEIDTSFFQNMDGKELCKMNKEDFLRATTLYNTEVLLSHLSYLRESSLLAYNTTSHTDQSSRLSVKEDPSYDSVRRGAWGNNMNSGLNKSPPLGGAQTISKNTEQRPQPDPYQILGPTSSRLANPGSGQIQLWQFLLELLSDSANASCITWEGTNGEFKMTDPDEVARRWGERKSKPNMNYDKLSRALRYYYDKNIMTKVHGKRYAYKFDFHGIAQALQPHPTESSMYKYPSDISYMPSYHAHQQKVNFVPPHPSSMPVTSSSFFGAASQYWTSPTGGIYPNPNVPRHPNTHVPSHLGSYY
Method in brief: (§1)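 Pools of DNA-barcoded human transcription factors, expressed in yeast as GST fusions on glutathione beads and combined with a tag-only sample, were incubated with 200 nmole of a 16-mer random double-stranded DNA library. Incubation took 30 min at room temperature in Tris/NaCl/DTT/glycerol buffer and was followed by washing, 0.1% formaldehyde crosslinking, proximity ligation (BsaI/T4 ligase, 1 h, 37 °C), PCR amplification and sequencing on an Illumina NextSeq500. Binding signal is the ratio of a hexamer's read frequency for a factor to its frequency for the tag-only sample.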

ELK1 = biological target: T2, ELK1 (Homo sapiens, UniProt P19419 1-428); details: protein: recombinant; tags: N-terminal GST; dsDNA, one strand shown
T2 sequence: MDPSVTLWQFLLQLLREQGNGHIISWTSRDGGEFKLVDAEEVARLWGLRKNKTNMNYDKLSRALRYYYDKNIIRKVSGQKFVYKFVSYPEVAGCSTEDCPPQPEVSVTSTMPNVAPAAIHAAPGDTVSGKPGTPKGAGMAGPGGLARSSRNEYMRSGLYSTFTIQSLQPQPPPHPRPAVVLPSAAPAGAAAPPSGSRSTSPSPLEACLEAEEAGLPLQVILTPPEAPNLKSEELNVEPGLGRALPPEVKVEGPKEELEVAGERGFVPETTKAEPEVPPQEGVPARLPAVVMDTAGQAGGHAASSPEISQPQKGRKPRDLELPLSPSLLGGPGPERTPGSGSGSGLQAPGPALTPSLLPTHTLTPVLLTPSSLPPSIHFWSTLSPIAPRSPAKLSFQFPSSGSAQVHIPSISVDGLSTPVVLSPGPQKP
Method in brief: as §1

GABPA = biological target: T3, GABPA (Homo sapiens, UniProt Q06546 1-454); details: protein: recombinant; tags: N-terminal GST; dsDNA, one strand shown
T3 sequence: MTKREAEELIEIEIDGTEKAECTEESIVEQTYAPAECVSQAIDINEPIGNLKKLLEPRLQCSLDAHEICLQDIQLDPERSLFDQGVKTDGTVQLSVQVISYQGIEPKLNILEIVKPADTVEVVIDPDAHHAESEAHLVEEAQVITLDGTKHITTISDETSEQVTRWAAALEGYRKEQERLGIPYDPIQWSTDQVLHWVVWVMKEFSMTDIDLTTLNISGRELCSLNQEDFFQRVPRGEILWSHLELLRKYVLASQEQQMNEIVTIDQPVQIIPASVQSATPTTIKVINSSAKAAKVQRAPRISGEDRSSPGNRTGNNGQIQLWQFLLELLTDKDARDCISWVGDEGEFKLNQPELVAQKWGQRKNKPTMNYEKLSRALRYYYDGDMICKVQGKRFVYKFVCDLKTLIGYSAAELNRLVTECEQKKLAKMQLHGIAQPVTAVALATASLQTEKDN
Method in brief: as §1

ERG = biological target: T4, ERG (Homo sapiens, UniProt P11308 1-479); details: protein: recombinant; tags: N-terminal GST; dsDNA, one strand shown
T4 sequence: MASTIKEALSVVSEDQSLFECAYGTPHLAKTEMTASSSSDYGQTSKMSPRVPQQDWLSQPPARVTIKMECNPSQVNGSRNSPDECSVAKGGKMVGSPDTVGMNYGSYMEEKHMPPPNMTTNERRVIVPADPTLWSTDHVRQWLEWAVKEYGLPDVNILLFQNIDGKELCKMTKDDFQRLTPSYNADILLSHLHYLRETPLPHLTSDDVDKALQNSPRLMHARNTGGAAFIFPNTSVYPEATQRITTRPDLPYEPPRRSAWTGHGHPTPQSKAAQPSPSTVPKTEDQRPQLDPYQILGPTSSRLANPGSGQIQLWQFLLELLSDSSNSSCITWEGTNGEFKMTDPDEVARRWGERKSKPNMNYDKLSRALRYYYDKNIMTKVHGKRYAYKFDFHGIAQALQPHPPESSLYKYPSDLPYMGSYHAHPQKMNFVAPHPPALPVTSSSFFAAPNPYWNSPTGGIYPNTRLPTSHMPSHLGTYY
Method in brief: as §1

ELF1 = ELF1 (Homo sapiens, UniProt P32519 1-619); details: protein: recombinant; tags: N-terminal GST; dsDNA, one strand shown
Method in brief: as §1

EHF = biological target: T5, EHF (Homo sapiens, UniProt Q9NZC4 1-300); details: protein: recombinant; tags: N-terminal GST; dsDNA, one strand shown
T5 sequence: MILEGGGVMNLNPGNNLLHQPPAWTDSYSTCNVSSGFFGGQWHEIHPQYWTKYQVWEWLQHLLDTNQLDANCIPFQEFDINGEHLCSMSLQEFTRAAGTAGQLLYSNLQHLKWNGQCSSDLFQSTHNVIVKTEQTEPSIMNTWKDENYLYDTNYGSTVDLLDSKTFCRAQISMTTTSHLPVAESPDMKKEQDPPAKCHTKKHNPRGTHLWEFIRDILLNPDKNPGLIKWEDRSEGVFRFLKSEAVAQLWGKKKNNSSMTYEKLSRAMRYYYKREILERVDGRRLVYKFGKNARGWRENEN
Method in brief: as §1

SPI1 = SPI1 (Homo sapiens, UniProt P17947 1-270); details: protein: recombinant; tags: N-terminal GST; dsDNA, one strand shown
Method in brief: as §1

SPIB = SPIB (Homo sapiens, UniProt Q01892 1-262); details: protein: recombinant; tags: N-terminal GST; dsDNA, one strand shown
Method in brief: as §1

ELK3 = biological target: T6, ELK3 (Homo sapiens, UniProt P41970 1-407); details: protein: recombinant; tags: N-terminal GST; dsDNA, one strand shown
T6 sequence: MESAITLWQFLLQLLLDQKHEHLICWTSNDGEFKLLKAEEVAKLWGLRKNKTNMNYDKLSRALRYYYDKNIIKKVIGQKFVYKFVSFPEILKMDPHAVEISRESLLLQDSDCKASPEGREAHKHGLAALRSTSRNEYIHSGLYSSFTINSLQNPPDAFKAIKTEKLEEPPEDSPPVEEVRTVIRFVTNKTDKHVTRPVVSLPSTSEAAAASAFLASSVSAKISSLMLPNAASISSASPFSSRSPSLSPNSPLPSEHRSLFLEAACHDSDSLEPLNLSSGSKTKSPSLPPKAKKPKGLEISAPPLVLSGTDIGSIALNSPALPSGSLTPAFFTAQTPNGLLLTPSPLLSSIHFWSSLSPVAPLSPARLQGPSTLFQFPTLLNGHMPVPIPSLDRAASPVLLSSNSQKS
Method in brief: as §1

FEV = biological target: T7, FEV (Homo sapiens, UniProt Q99581 1-238); details: protein: recombinant; tags: N-terminal GST; dsDNA, one strand shown
T7 sequence: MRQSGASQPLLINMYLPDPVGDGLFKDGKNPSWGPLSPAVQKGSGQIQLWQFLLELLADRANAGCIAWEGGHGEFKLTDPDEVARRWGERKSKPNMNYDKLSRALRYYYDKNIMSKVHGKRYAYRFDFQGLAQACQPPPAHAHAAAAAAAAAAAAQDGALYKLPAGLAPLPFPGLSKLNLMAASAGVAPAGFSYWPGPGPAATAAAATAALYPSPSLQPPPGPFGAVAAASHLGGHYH
Method in brief: as §1

ETV5 = ETV5 (Homo sapiens, UniProt P41161 1-510); details: protein: recombinant; tags: N-terminal GST; dsDNA, one strand shown
Method in brief: as §1

HSF1 = HSF1 (Homo sapiens, UniProt Q00613 1-529); details: protein: recombinant; tags: N-terminal GST; chain copies: 3; dsDNA, one strand shown
Method in brief: as §1

SPIC = biological target: T8, SPIC (Homo sapiens, UniProt Q8N5J4 1-248); details: protein: recombinant; tags: N-terminal GST; dsDNA, one strand shown
T8 sequence: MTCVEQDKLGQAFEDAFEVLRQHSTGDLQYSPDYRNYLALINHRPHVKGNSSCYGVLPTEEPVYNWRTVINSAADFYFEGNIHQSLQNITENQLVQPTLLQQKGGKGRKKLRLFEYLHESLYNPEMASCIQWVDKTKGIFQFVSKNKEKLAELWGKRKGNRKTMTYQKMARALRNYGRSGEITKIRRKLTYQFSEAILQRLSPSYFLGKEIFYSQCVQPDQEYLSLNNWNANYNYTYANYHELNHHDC
Method in brief: as §1

ELF4 = ELF4 (Homo sapiens, UniProt Q99607 1-663); details: protein: recombinant; tags: N-terminal GST; dsDNA, one strand shown
Method in brief: as §1

ELK4 = biological target: T9, ELK4 (Homo sapiens, UniProt P28324-2 1-405); details: protein: recombinant; tags: N-terminal GST; dsDNA, one strand shown
T9 sequence: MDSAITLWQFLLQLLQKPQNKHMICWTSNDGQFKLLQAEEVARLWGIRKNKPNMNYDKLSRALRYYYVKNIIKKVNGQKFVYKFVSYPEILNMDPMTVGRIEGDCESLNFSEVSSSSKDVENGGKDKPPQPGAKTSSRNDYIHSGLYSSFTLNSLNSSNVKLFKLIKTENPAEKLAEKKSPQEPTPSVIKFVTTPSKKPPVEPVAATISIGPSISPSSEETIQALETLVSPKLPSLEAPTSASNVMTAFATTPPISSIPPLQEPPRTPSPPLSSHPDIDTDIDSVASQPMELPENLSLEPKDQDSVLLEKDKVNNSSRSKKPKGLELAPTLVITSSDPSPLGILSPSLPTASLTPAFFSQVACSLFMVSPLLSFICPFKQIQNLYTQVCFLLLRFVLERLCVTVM
Method in brief: as §1

ETV2 = biological target: T10, ETV2 (Homo sapiens, UniProt O00321 1-342); details: protein: recombinant; tags: N-terminal GST; dsDNA, one strand shown
T10 sequence: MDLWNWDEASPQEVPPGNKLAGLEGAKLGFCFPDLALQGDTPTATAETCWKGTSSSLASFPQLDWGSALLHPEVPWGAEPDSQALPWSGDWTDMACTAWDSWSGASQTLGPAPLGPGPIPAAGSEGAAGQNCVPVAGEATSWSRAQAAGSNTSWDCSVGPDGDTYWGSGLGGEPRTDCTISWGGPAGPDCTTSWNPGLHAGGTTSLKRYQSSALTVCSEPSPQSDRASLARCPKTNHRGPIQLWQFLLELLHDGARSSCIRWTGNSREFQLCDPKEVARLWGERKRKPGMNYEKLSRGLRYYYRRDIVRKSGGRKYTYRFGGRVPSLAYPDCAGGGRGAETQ
Method in brief: as §1

ELF3 = biological target: T11, ELF3 (Homo sapiens, UniProt P78545 1-371); details: protein: recombinant; tags: N-terminal GST; dsDNA, one strand shown
T11 sequence: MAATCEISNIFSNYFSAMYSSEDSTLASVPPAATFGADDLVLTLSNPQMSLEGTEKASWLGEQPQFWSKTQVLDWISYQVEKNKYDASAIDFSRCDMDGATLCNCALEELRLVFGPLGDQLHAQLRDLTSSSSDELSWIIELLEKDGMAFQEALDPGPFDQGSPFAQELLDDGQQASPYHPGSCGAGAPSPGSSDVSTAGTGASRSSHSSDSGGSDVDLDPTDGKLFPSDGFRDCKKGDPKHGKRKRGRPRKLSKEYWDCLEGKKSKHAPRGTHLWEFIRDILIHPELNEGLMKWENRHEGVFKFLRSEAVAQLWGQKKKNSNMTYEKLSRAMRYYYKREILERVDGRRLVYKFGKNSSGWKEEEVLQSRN
Method in brief: as §1

CRX = CRX (Homo sapiens, UniProt O43186 1-299); details: protein: recombinant; tags: N-terminal GST; dsDNA, one strand shown
Method in brief: as §1

ETV1 = ETV1 (Homo sapiens, UniProt P50549 1-477); details: protein: recombinant; tags: N-terminal GST; dsDNA, one strand shown
Method in brief: as §1

Chain of SPIB (Q01892 whole entry): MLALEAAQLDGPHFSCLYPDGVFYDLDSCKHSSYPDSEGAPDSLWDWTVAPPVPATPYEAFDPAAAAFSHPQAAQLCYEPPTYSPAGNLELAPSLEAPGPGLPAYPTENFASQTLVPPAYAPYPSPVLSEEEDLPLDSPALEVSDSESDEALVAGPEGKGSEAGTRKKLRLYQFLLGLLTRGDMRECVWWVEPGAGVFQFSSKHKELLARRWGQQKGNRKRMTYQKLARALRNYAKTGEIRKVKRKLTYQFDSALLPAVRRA
Chain of CRX (O43186 whole entry): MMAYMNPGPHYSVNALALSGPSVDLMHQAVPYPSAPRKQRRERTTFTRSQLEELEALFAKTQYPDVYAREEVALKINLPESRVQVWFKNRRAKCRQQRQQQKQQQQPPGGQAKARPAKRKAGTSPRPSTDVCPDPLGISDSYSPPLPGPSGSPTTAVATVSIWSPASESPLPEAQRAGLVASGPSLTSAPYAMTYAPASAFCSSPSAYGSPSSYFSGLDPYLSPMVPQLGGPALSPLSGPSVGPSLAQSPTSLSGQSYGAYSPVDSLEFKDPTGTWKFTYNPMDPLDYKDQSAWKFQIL
Chain of ETV5 (P41161 whole entry): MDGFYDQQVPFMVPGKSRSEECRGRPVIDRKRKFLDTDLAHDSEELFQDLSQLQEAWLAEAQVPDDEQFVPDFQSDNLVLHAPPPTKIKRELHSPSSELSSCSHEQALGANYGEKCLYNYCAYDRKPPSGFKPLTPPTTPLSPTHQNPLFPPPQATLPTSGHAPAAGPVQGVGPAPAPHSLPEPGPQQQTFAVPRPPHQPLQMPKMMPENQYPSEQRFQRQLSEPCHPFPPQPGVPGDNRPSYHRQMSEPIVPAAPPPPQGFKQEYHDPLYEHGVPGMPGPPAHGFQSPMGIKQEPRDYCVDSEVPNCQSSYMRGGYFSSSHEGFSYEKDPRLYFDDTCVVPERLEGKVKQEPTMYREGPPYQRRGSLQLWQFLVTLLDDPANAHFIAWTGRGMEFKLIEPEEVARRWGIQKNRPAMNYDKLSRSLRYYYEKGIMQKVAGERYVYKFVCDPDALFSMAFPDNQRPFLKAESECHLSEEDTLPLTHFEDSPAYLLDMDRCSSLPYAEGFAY
Chain of ELF4 (Q99607 whole entry): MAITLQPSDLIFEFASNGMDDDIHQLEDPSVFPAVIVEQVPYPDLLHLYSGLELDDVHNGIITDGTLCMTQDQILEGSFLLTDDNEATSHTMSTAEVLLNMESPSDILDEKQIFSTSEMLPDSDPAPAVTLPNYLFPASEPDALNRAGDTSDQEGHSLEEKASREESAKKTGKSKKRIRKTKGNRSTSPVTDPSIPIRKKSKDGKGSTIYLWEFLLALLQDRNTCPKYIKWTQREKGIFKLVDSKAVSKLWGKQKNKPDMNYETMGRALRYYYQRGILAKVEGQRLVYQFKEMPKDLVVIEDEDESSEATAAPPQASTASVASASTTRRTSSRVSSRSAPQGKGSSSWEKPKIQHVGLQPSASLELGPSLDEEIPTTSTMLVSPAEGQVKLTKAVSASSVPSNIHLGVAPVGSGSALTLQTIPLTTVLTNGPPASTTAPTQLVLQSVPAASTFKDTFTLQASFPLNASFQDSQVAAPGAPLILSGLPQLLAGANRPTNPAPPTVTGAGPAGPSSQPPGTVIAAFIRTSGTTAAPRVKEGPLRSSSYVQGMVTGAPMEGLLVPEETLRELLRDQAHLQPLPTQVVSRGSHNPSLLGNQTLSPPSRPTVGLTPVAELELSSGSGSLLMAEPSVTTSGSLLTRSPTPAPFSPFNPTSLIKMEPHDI
Chain of HSF1 (Q00613 whole entry): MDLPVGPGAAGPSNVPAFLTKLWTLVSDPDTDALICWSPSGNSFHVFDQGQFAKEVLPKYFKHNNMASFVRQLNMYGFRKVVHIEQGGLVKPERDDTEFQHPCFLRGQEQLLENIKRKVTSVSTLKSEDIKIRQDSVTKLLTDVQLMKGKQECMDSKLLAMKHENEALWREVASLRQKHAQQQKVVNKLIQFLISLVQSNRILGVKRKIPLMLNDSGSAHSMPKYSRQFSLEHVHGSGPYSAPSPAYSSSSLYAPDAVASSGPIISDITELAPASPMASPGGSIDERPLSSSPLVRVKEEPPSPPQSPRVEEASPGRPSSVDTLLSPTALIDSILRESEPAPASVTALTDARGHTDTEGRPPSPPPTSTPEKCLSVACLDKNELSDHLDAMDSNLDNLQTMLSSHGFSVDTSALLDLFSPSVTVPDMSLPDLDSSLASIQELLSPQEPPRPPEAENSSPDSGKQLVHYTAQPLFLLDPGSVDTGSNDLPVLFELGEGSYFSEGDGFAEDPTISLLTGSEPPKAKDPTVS
Chain of ELF1 (P32519 whole entry): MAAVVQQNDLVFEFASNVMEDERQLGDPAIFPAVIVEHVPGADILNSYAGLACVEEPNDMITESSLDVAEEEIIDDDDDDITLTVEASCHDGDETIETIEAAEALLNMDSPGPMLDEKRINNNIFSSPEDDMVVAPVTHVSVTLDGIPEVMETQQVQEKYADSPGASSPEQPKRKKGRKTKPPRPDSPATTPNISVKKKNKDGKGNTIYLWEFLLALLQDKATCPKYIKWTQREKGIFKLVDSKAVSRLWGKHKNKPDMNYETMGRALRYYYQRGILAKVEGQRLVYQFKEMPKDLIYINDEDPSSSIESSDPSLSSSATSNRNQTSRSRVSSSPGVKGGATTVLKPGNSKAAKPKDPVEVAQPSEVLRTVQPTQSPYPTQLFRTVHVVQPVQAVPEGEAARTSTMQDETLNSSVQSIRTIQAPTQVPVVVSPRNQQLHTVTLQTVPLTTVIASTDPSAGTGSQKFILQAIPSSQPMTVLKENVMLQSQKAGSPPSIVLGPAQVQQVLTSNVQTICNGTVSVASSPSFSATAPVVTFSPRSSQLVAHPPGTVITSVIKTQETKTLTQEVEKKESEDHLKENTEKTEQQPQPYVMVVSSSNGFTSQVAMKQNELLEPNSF
Chain of ETV1 (P50549 whole entry): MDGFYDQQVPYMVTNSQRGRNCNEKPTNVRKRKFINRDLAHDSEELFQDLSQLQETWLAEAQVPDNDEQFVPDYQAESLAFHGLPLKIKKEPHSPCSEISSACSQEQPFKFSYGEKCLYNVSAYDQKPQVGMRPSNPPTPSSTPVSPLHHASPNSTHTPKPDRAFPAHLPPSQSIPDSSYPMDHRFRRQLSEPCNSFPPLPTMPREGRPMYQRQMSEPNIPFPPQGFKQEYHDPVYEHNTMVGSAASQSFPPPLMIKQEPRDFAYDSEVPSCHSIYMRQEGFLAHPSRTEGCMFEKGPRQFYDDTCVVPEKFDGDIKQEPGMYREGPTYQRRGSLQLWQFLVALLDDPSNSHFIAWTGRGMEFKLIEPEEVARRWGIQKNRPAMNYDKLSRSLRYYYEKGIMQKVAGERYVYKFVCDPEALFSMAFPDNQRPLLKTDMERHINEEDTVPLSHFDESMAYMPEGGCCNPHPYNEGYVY

## CGCTCT
FLI1
  binding signal: 1.39 fold enrichment (6-mer frequency, TF over GST control)
ELK1
  binding signal: 1.25 fold enrichment (6-mer frequency, TF over GST control)
GABPA
  binding signal: 1.34 fold enrichment (6-mer frequency, TF over GST control)
ERG
  binding signal: 1.21 fold enrichment (6-mer frequency, TF over GST control)
ELF1
  binding signal: 1.3 fold enrichment (6-mer frequency, TF over GST control)
EHF
  binding signal: 1.21 fold enrichment (6-mer frequency, TF over GST control)
SPI1
  binding signal: 1.21 fold enrichment (6-mer frequency, TF over GST control)
SPIB
  binding signal: 1.16 fold enrichment (6-mer frequency, TF over GST control)
ELK3
  binding signal: 1.18 fold enrichment (6-mer frequency, TF over GST control)
FEV
  binding signal: 1.27 fold enrichment (6-mer frequency, TF over GST control)
ETV5
  binding signal: 1.34 fold enrichment (6-mer frequency, TF over GST control)
HSF1
  binding signal: 1.17 fold enrichment (6-mer frequency, TF over GST control)
SPIC
  binding signal: 1.31 fold enrichment (6-mer frequency, TF over GST control)
ELF4
  binding signal: 1.39 fold enrichment (6-mer frequency, TF over GST control)
ELK4
  binding signal: 1.07 fold enrichment (6-mer frequency, TF over GST control)
ETV2
  binding signal: 1.12 fold enrichment (6-mer frequency, TF over GST control)
ELF3
  binding signal: 1.24 fold enrichment (6-mer frequency, TF over GST control)
CRX
  binding signal: 1.05 fold enrichment (6-mer frequency, TF over GST control)
ETV1
  binding signal: 1.25 fold enrichment (6-mer frequency, TF over GST control)
